Experimental data: PubChem BioAssay (EPA / NIEHS)
Records with an inconclusive call do not appear. Calls of active or inactive are those of the source. Rule for the calls, unless noted: active = hit-call score of the fitted dose curve at least 0.9, where 1 is the maximum; inactive = score below 0.9.

Legend:
[1] = molecular target: Nuclear respiratory factor 1 (Homo sapiens) (UniProt Q16656); assay: ATG_NRF1_CIS: Attagene CIS-FACTORIAL HepG2 Assay for human Nuclear Respiratory Factor 1 (NRF1) Orphan Gene (AID 2282987); details: HepG2 NRF1 cis-element reporter, Attagene multiplex; actives raise or lower the signal
Sequence of Nuclear respiratory factor 1 (Homo sapiens) (Q16656 whole entry, looked up): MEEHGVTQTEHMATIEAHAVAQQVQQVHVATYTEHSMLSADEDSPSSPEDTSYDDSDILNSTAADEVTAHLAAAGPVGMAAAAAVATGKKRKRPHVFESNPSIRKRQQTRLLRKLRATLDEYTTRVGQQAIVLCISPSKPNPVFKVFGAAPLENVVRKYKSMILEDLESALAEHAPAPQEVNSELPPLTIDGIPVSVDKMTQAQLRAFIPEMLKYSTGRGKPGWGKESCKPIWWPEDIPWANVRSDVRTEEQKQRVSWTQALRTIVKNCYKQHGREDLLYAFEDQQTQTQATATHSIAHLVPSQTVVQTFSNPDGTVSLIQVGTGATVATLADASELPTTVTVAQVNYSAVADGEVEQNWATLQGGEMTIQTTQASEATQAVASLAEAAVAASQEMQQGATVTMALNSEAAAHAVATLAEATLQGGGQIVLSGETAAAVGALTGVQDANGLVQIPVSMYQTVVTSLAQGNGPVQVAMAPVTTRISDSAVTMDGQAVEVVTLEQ
Outline: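 Reporter mRNA induction or loss in HepG2 cells after 24 h dosing; cis-regulated reporter constructs report endogenous transcription-factor activity. Quantified by RT-PCR/capillary electrophoresis fluorescence, DMSO-referenced.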

[2] = ATG_NFI_CIS: Attagene CIS-FACTORIAL HepG2 Assay for human Nuclear Factor I (NFI) (AID 2282989); details: HepG2 cis-regulatory reporter, NFI response element transcription; actives raise or lower the signal
Outline: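 HepG2 cells transiently transfected with cis-element-driven multiplexed reporter transcription units, dosed for 24 h. Reporter mRNA quantified by RT-PCR, fluorescent labelling, HpaI digestion and capillary electrophoresis; bidirectional fit versus DMSO baseline.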

[3] = molecular target: Myc proto-oncogene protein (Homo sapiens) (UniProt P01106); assay: ATG_Myc_CIS: Attagene CIS-FACTORIAL HepG2 Assay for human Myelocytomatosis (Myc) Proto-Oncogene Transcription Factor (AID 2282990); details: HepG2, Attagene cis-reporter transcription factor activity; actives raise or lower the signal
Sequence of Myc proto-oncogene protein (Homo sapiens) (P01106 whole entry, looked up, the tested form may be a part): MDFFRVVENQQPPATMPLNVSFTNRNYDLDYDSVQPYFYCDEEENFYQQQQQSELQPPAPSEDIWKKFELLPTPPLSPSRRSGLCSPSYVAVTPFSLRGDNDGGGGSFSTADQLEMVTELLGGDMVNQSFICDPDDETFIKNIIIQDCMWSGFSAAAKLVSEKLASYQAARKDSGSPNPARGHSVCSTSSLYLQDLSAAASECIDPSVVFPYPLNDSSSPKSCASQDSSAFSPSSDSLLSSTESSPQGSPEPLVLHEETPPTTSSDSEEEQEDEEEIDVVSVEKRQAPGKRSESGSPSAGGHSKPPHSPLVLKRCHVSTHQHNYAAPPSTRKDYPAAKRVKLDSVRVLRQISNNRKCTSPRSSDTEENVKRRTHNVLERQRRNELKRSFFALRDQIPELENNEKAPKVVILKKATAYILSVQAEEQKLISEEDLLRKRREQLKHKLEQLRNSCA
Outline: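 Read-out: fluorescent reporter mRNA fragments resolved by capillary electrophoresis after RT-PCR. Human HepG2 liver cells carried transfected cis-element reporter units and were dosed for 24 h. Gain or loss of signal fitted relative to DMSO baseline.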

[4] = ATG_NF_kB_CIS: Attagene CIS-FACTORIAL HepG2 Assay for human Nuclear Factor Kappa B (NF-kB) (AID 2282991); details: HepG2 Attagene cis-factorial NF-kB reporter mRNA; actives raise or lower the signal
Outline: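 DMSO served as negative control and baseline for bidirectional curve fitting. Transiently transfected HepG2 cells were dosed for 24 h, then reporter transcripts were measured by RT-PCR with capillary electrophoresis detection.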

[5] = ATG_NRF2_ARE_CIS: Attagene CIS-FACTORIAL HepG2 Assay for human Nuclear Factor Erythroid 2 Related Factor 2 (NFR2) response to Antioxidant Response Elements (ARE) (AID 2282992); details: HepG2 Attagene ARE/NRF2 reporter, transcription factor activity; actives raise or lower the signal;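 for AC50: reporter mRNA level measured by RT-PCR and capillary electrophoresis fluorescence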
Outline: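 HepG2 cells transiently transfected with multiplexed cis-regulated reporter transcription units measure endogenous transcription factor activity. Reporter mRNA at 24 h is quantified by RT-PCR, fluorescent labelling and capillary electrophoresis, with bidirectional fitting relative to DMSO.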

[6] = ATG_Oct_MLP_CIS: Attagene CIS-FACTORIAL HepG2 Assay for human Octamer-Binding Transcription Factor (Oct) (AID 2282993); details: HepG2 Attagene cis-factorial Oct reporter, mRNA; actives raise or lower the signal
Outline: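 HepG2 cells transiently transfected with cis-promoter-driven multiplexed reporter transcription units, dosed for 24 h. Reporter mRNA quantified by RT-PCR, fluorescent labelling, HpaI digestion and capillary electrophoresis; bidirectional fits versus DMSO baseline.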

[7] = molecular target: Cellular tumor antigen p53 (Homo sapiens) (UniProt P04637); assay: ATG_p53_CIS: Attagene CIS-FACTORIAL HepG2 Assay for human p53 Transcription Factor (AID 2282994); details: HepG2 p53 cis-element reporter, Attagene mRNA; actives raise or lower the signal
Sequence of Cellular tumor antigen p53 (Homo sapiens) (P04637 whole entry, looked up): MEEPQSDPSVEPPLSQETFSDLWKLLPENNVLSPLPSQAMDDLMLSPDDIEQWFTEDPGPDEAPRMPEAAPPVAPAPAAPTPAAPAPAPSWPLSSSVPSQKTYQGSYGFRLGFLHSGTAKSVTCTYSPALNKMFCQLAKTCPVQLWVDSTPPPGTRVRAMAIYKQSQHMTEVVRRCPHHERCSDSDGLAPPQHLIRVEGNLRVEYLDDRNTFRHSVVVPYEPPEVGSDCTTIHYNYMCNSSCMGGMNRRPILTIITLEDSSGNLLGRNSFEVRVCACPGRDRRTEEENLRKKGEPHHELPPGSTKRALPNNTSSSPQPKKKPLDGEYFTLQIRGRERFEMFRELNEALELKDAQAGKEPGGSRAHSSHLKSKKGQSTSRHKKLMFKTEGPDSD
Outline: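 HepG2 cells transiently transfected with multiplexed cis-regulated reporter transcription units read endogenous TF activity. After 24 h compound exposure, reporter mRNA was quantified by RT-PCR, fluorescent labelling, HpaI digestion and capillary electrophoresis; bidirectional fits versus DMSO baseline.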

[8] = molecular target: human Peroxisome Proliferator-activated Receptor delta (PPARd), PPARD (gene 5467) (UniProt Q03181); assay: ATG_PPARd_TRANS: Attagene TRANS-FACTORIAL HepG2 Assay for human Peroxisome Proliferator-activated Receptor delta (PPARd) (AID 2283002; active = hit-call score of the fitted dose curve at least 0.9, where 1 is the maximum)
Sequence of human Peroxisome Proliferator-activated Receptor delta (PPARd), PPARD (gene 5467) (Q03181 whole entry, looked up, the tested form may be a part): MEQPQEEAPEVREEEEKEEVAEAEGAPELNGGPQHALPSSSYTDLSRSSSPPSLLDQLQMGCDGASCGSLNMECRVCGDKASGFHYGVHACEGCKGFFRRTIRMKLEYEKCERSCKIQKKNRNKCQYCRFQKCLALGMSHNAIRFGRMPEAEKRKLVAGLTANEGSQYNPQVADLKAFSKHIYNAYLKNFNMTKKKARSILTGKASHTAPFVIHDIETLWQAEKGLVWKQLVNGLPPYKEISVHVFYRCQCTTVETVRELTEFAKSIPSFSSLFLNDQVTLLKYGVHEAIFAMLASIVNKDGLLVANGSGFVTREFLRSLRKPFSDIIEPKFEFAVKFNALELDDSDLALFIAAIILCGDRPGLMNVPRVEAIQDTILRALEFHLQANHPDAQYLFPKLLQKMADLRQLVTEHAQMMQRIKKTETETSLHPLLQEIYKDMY
Outline: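 Read-out: reporter mRNA induction, quantified by fluorescent RT-PCR products resolved by capillary electrophoresis. Human HepG2 liver cells carried transiently transfected Gal4-UAS reporter constructs with chimeric NR-Gal4 fusions. Cells were dosed for 24 h; DMSO served as baseline.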

[9] = molecular target: Retinoic acid receptor alpha (Homo sapiens) (UniProt P10276); assay: ATG_RARa_TRANS: Attagene TRANS-FACTORIAL HepG2 Assay for human Retinoic Acid Receptor alpha (RARa) (AID 2283005; active = hit-call score of the fitted dose curve at least 0.9, where 1 is the maximum)
Sequence of Retinoic acid receptor alpha (Homo sapiens) (P10276 whole entry, looked up, the tested form may be a part): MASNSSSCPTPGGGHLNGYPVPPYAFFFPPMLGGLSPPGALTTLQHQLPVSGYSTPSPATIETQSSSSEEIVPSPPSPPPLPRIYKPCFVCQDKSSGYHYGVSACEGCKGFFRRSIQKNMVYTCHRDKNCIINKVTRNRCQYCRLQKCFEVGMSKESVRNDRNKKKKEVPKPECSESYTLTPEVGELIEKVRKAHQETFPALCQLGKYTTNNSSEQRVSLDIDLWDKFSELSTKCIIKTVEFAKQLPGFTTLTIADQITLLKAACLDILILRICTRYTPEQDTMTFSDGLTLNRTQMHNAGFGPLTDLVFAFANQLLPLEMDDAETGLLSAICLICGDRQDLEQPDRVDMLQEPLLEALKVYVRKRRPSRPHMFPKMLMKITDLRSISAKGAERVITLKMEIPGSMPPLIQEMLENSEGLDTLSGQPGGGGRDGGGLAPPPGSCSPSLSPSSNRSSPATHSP
Outline: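 HepG2 transiently transfected with multiplex GAL4-UAS reporter units including a human RARa–GAL4 chimera; 24 h compound exposure. Reporter mRNA quantified by RT-PCR, 6-FAM labeling and capillary electrophoresis; gain of signal versus DMSO.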

[10] = molecular target: human Peroxisome Proliferator-activated Receptor alpha (PPARa), PPARA (gene 5465) (UniProt Q07869); assay: ATG_PPARa_TRANS: Attagene TRANS-FACTORIAL HepG2 Assay for human Peroxisome Proliferator-activated Receptor alpha (PPARa) (AID 2283001; active = hit-call score of the fitted dose curve at least 0.9, where 1 is the maximum)
Sequence of human Peroxisome Proliferator-activated Receptor alpha (PPARa), PPARA (gene 5465) (Q07869 whole entry, looked up, the tested form may be a part): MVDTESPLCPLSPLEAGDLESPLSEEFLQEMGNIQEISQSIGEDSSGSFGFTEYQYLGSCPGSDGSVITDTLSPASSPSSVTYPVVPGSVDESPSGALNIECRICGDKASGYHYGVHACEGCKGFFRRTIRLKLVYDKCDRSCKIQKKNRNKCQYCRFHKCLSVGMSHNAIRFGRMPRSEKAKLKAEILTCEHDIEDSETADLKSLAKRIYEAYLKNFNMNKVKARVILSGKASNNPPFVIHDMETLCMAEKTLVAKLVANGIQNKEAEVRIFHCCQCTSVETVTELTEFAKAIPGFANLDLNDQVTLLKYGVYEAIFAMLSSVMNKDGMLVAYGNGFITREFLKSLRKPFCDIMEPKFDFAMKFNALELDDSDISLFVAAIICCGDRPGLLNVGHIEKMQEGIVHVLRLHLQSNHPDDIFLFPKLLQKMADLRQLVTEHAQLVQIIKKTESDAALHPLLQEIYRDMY
Outline: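 HepG2 cells transiently transfected with multiplexed GAL4-UAS reporters driven by exogenous chimeric NR-Gal4 proteins; reporter mRNA measured after 24 h dosing. Read-out by RT-PCR, 6-FAM labelling, HpaI digestion and capillary electrophoresis; gain of signal versus DMSO.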

[11] = molecular target: Nuclear receptor subfamily 1 group I member 2 (Homo sapiens) (UniProt O75469); assay: ATG_PXR_TRANS: Attagene TRANS-FACTORIAL HepG2 Assay for human Pregnane X Receptor (PXR) (AID 2283008; active = hit-call score of the fitted dose curve at least 0.9, where 1 is the maximum)
Sequence of Nuclear receptor subfamily 1 group I member 2 (Homo sapiens) (O75469 whole entry, looked up, the tested form may be a part): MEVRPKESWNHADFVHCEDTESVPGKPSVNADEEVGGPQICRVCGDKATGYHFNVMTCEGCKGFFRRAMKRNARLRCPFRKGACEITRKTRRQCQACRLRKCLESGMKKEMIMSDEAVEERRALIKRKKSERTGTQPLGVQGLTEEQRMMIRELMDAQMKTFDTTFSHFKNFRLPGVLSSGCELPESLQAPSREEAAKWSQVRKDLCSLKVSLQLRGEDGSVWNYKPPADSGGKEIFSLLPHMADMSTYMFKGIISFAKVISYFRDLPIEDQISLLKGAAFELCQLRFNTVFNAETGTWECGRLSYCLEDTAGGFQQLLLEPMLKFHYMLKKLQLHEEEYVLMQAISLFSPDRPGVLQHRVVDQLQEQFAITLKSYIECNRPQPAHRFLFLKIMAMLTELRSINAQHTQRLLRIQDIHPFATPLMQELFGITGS
Outline: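 HepG2 cells transiently transfected with multiple reporter units, here a PXR-GAL4 chimera driving a GAL4-UAS reporter; 24 h compound exposure. Reporter mRNA measured by RT-PCR, FAM labelling and capillary electrophoresis; gain of signal fitted against DMSO baseline.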

[12] = molecular target: human Retinoic Acid Receptor gamma (RARg), RARG (gene 5916) (UniProt P13631); assay: ATG_RARg_TRANS: Attagene TRANS-FACTORIAL HepG2 Assay for human Retinoic Acid Receptor gamma (RARg) (AID 2283009; active = hit-call score of the fitted dose curve at least 0.9, where 1 is the maximum)
Sequence of human Retinoic Acid Receptor gamma (RARg), RARG (gene 5916) (P13631 whole entry, looked up): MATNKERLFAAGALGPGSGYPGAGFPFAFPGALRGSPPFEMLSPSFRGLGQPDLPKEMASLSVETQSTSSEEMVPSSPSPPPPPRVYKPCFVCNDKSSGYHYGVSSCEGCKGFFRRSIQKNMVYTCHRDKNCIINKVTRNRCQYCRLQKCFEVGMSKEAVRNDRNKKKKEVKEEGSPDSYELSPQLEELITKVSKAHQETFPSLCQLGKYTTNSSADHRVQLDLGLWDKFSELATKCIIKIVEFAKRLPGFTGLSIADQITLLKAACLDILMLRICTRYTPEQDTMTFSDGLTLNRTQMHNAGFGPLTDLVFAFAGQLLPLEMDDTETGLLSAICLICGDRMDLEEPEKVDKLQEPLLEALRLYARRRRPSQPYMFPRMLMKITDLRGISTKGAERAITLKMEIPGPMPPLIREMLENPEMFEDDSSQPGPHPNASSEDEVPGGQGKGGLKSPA
Outline: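 Transient transfection of HepG2 with multi-reporter constructs, then 24 h chemical treatment. Total RNA isolated, reverse-transcribed, PCR-amplified, fluorescently labelled and resolved by capillary electrophoresis; activity scored as mRNA induction versus DMSO.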

[13] = molecular target: Peroxisome proliferator-activated receptor gamma (Homo sapiens) (UniProt P37231); assay: ATG_PPARg_TRANS: Attagene TRANS-FACTORIAL HepG2 Assay for human Peroxisome Proliferator-activated Receptor-gamma (PPARg) (AID 2283007; active = hit-call score of the fitted dose curve at least 0.9, where 1 is the maximum)
Sequence of Peroxisome proliferator-activated receptor gamma (Homo sapiens) (P37231 whole entry, looked up, the tested form may be a part): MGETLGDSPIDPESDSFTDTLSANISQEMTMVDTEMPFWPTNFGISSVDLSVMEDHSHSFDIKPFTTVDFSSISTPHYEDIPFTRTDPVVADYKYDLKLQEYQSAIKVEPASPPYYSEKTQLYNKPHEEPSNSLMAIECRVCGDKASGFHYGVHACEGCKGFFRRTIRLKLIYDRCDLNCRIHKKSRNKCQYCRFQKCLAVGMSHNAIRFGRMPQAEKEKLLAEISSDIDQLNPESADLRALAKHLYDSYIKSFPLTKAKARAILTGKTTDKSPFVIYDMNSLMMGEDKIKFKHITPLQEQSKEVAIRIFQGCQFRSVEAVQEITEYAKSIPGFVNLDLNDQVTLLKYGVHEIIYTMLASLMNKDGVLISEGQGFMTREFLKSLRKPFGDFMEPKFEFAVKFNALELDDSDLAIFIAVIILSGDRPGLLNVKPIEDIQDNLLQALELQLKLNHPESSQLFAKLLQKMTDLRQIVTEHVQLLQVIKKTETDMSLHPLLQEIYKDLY
Outline: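 Chimeric NR-Gal4 transactivation is measured in transiently transfected HepG2 cells by reporter mRNA induction at 24 h. Detection uses RT-PCR with fluorescent labelling and capillary electrophoresis; DMSO defines baseline.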

[14] = molecular target: human Retinoic Acid Receptor beta (RARb), RARB (gene 5915) (UniProt P10826); assay: ATG_RARb_TRANS: Attagene TRANS-FACTORIAL HepG2 Assay for human Retinoic Acid Receptor beta (AID 2283004; active = hit-call score of the fitted dose curve at least 0.9, where 1 is the maximum)
Sequence of human Retinoic Acid Receptor beta (RARb), RARB (gene 5915) (P10826 whole entry, looked up, the tested form may be a part): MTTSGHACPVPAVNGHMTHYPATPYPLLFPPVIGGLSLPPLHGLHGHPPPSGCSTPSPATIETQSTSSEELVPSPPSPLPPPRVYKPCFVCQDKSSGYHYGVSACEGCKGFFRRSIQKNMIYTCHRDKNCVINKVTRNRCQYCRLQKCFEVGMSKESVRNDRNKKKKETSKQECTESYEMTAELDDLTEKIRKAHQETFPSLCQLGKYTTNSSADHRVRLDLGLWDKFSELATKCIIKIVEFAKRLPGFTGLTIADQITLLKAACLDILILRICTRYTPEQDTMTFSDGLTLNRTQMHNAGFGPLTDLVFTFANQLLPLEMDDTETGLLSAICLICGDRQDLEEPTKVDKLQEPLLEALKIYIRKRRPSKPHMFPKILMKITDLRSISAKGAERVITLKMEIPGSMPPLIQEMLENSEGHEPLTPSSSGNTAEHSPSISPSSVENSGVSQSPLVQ
Outline: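 Readout is reporter mRNA induction: RNA reverse-transcribed, PCR-amplified, FAM-labelled, HpaI-cut and resolved by capillary electrophoresis. Transiently transfected HepG2 cells carrying exogenous NR–Gal4 chimeras were dosed for 24 h; activity fitted upward relative to DMSO.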

[15] = BSK_3C_TissueFactor: BioMAP Diversity Plus: 3C Assay for Tissue Factor Biomarker Activity (AID 2282997); details: BioMAP 3C HUVEC, tissue factor biomarker readout; actives raise or lower the signal
Outline: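 Human vascular primary cells (umbilical vein endothelium) received test chemical; Tissue Factor was determined by ELISA at 24 h, and both gain and loss of signal versus DMSO were fitted.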

[16] = BSK_3C_uPAR: BioMAP Diversity Plus: 3C Assay for Urokinase-type plasminogen activator receptor (uPAR) Biomarker Activity (AID 2282998); details: BioMAP 3C HUVEC, uPAR biomarker ELISA; actives raise or lower the signal
Outline: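 Human umbilical vein endothelial primary cells were exposed to test chemical for 24 h. Cell-surface uPAR was then quantified by ELISA, and responses were fitted bidirectionally against DMSO as negative control and baseline.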

[17] = BSK_3C_VCAM1: BioMAP Diversity Plus: 3C Assay for Vascular cell adhesion molecule 1 (VCAM1) Biomarker Activity (AID 2282999); details: BioMAP 3C HUVEC, VCAM1 ELISA, cytokine-stimulated; actives raise or lower the signal
Outline: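 Human umbilical vein endothelial cells (3C system), biomarker read by ELISA 24 h after dosing; bidirectional fit against DMSO baseline. Cytotoxicity tracked by SRB total-protein staining in parallel cultures at biomarker time.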

[18] = BSK_4H_Eotaxin3: BioMAP Diversity Plus: 4H Assay for Eotaxin 3 Biomarker Activity (AID 2283000); details: primary human endothelial cells (HUVEC); actives raise or lower the signal;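 note: CCL26 protein level quantified by ELISA in parallel with SRB cytotoxicity check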
Outline: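 Readout is Eotaxin-3 (CCL26) level by ELISA in primary human umbilical vein endothelial cells harvested 24 h after chemical exposure; activity fitted in both directions against DMSO control.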

[19] = read-out: Intercellular Adhesion Molecule 1 (ICAM1), ICAM1 (gene 3383); assay: BSK_3C_ICAM1: BioMAP Diversity Plus: 3C Assay for Intercellular Adhesion Molecule 1 (ICAM1) Biomarker Activity (AID 2283003); details: primary human endothelial cells (HUVEC); actives raise or lower the signal
Outline: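 ICAM-1 levels measured by ELISA after HUVEC cultures in the 3C system had been dosed for 24 h. Gain or loss of signal relative to DMSO was fitted in both directions.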

[20] = BSK_3C_Proliferation: Cell Proliferation Assessment in the BioMAP Diversity Plus: 3C Assay (AID 2283006); details: primary human endothelial cells (HUVEC)
Outline: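 Read-out is total protein by SRB absorbance at 560 nm, taken as a proxy for relative cell number. Primary human umbilical vein endothelium cultured below confluence was dosed for 48 h, TCA-fixed and SRB-stained; curves were fitted bidirectionally versus DMSO.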

Measured: AC50

Cc1ccccc1CCO
inactive: [1] | [2] | [3] | [4] | [5] | [6] | [7] | [8]

CC(CC(C)C)=NO
inactive: [1] | [2] | [3] | [4] | [5] | [6] | [7] | [8] | [9]

C=C(C)OC(C)=O
inactive: [1] | [2] | [3] | [4] | [5] | [6] | [7] | [10] | [11] | [12]

CCCCCCCCCCCCCCCCCCOS(=O)(=O)O
inactive: [3] | [6] | [11]
active: [1] 49.5 µM | [2] 33.4 µM | [4] 58.1 µM | [5] 13.7 µM | [7] 18.4 µM | [8] 112 µM

CCCCCCCCCCCCc1ccc(O)cc1
inactive: [1] | [2] | [3] | [4] | [5] | [6] | [7] | [10] | [8] | [13] | [12]
active: [11] 3 µM

CCCC/C=C/C=C\C=O
active: [4] 63.8 µM | [5] 41.3 µM | [7] 165 µM | [13] 7.73 µM | [11] 1.57 µM
inactive: [1] | [2] | [3] | [6] | [8]

N#Cc1ccc(C2CCCc3cncn32)cc1 (stereo not given)
inactive: [1] | [2] | [3] | [4] | [5] | [6] | [7] | [8] | [14] | [13] | [11] | [12]

Nc1ccc(Cl)c(N)c1
inactive: [1] | [2] | [3] | [4] | [5] | [6] | [10] | [8] | [14] | [9] | [11] | [12]

CCN1CCCC1=O
inactive: [1] | [2] | [3] | [4] | [5] | [6] | [7] | [13] | [11]

Cc1ccc2c(c1)CCCN2
inactive: [1] | [2] | [3] | [4] | [5] | [6] | [8] | [14] | [13] | [11]

Nc1nc(N)nc(-c2ccccc2)n1
inactive: [1] | [2] | [3] | [4] | [5] | [6] | [15] | [16] | [17] | [18] | [19] | [20] | [13] | [11]

CCCCCCCCCC[N+](C)(CCCCCCCCCC)CCC[Si](OC)(OC)OC
inactive: [1] | [2] | [4] | [6] | [10] | [8] | [13] | [11]
active: [3] 14.6 µM | [5] 16 µM
